What all share (experiment): DAPPL (digital affinity profiling via proximity ligation, sequencing); 10 mM Tris-HCl pH 7.5, 50 mM NaCl, 1 mM DTT, 4% glycerol, room temperature, 30 min; GST-TFs on glutathione beads, 16-mer random dsDNA library, 0.1% formaldehyde crosslink after washing; high values mean tight binding
The target in assay [1] is T1, FLI1 (Homo sapiens, UniProt Q01543 1-452).
T1 sequence: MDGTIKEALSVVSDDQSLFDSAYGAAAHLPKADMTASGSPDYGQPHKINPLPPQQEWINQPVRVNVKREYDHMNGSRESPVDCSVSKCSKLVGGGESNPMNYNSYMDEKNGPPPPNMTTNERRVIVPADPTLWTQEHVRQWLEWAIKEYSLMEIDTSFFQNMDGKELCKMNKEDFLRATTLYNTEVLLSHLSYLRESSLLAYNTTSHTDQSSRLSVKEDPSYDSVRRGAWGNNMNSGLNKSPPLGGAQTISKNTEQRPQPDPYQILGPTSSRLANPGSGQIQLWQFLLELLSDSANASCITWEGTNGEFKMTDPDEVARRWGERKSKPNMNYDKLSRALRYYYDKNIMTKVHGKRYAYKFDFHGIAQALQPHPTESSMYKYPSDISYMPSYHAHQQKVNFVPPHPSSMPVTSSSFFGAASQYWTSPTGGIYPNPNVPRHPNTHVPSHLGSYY
The note with it: protein: recombinant; tags: N-terminal GST; dsDNA, one strand shown. Put shortly:
(§1)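 Human transcription factors were made in yeast as GST fusions, captured on glutathione beads and barcoded with DNA. With a tag-only sample included, the pool was incubated with 200 nmole of a random double-stranded 16-mer DNA library in Tris/NaCl/DTT/glycerol buffer at room temperature for 30 min, then crosslinked with 0.1% formaldehyde after washing, ligated by proximity, amplified and sequenced. For binding signal, each hexamer's read frequency for a factor is divided by its frequency for the tag-only sample.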

Assay [2] deals with T2, ELK1 (Homo sapiens, UniProt P19419 1-428).
T2 sequence: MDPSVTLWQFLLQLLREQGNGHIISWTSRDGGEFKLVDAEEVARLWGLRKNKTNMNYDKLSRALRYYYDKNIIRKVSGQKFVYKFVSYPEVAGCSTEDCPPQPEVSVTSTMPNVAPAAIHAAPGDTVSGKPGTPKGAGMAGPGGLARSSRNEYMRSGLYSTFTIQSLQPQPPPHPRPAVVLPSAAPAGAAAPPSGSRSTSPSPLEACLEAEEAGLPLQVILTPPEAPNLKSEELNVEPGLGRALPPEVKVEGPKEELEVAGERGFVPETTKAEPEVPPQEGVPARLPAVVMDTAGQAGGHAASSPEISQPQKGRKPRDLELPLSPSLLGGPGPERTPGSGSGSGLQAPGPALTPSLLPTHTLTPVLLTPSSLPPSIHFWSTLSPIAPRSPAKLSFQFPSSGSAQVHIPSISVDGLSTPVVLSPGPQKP
The following applies: protein: recombinant; tags: N-terminal GST; dsDNA, one strand shown. In short, it runs like this: as §1

Assay [3] addresses T3, GABPA (Homo sapiens, UniProt Q06546 1-454).
T3 sequence: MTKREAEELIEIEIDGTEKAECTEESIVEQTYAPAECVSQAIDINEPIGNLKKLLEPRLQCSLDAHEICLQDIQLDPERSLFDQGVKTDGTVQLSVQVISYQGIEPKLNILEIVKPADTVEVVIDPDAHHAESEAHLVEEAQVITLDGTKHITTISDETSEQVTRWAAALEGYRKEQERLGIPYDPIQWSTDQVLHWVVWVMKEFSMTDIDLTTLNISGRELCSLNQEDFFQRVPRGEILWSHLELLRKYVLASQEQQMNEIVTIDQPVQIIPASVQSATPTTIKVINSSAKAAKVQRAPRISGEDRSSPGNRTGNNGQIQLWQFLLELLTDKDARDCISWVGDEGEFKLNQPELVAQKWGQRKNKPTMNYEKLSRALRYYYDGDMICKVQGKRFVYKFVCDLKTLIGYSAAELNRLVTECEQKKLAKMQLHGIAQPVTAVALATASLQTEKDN
The following applies: protein: recombinant; tags: N-terminal GST; dsDNA, one strand shown. In short, it runs like this:
as §1

In assay [4] the target is T4, ERG (Homo sapiens, UniProt P11308 1-479).
T4 sequence: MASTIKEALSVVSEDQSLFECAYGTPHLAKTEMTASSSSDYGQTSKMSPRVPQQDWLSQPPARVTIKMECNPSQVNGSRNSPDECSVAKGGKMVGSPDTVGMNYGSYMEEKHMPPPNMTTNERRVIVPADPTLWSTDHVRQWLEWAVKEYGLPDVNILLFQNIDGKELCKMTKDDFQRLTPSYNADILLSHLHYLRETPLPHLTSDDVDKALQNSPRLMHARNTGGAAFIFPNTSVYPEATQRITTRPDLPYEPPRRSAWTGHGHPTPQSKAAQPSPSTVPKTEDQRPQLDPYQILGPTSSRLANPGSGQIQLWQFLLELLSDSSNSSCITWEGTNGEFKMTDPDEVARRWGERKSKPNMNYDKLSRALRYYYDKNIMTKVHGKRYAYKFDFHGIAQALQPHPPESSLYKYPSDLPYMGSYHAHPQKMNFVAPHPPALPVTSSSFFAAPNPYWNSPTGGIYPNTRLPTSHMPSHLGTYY
The note with it: protein: recombinant; tags: N-terminal GST; dsDNA, one strand shown. Put shortly:
as §1

Assay [5] addresses ELF1 (Homo sapiens, UniProt P32519 1-619). The following applies: protein: recombinant; tags: N-terminal GST; dsDNA, one strand shown. Put shortly: as §1
Assay [6] deals with T5, EHF (Homo sapiens, UniProt Q9NZC4 1-300).
T5 sequence: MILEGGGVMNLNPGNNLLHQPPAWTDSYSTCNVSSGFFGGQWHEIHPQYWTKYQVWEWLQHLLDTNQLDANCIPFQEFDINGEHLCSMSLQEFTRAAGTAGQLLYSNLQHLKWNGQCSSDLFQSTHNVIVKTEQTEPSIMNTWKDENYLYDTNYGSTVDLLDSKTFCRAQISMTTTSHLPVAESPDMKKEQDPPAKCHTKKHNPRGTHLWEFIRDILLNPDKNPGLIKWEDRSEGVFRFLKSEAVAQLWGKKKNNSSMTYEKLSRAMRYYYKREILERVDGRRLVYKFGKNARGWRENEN
The note with it: protein: recombinant; tags: N-terminal GST; dsDNA, one strand shown. In short, it runs like this:
as §1

The target of assay [7] is SPI1 (Homo sapiens, UniProt P17947 1-270). The note with it: protein: recombinant; tags: N-terminal GST; dsDNA, one strand shown. In short, it runs like this: as §1
Assay [8] deals with SPIB (Homo sapiens, UniProt Q01892 1-262). The following applies: protein: recombinant; tags: N-terminal GST; dsDNA, one strand shown. Put shortly: as §1
Sequence of SPIB (Q01892 whole entry): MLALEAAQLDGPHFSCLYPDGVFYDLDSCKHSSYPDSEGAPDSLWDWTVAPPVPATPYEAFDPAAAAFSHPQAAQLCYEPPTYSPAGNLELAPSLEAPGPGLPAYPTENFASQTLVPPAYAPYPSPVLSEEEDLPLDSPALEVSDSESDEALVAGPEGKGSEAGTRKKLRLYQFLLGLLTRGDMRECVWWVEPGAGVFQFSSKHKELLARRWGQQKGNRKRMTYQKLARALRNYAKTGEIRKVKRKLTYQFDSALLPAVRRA
Assay [9] concerns the target T6, ELK3 (Homo sapiens, UniProt P41970 1-407).
T6 sequence: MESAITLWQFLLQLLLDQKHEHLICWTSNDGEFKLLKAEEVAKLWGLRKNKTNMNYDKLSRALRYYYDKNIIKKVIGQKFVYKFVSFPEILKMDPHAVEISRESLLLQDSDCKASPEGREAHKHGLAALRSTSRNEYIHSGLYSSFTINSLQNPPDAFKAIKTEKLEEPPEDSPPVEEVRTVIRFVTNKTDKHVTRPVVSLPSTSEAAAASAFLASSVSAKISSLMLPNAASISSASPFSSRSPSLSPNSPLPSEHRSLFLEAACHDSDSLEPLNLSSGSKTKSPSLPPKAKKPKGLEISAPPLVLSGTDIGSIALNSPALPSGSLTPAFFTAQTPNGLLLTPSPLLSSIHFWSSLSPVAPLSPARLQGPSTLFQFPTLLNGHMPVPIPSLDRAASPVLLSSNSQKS
The note with it: protein: recombinant; tags: N-terminal GST; dsDNA, one strand shown. Put shortly:
as §1

The target in assay [10] is T7, FEV (Homo sapiens, UniProt Q99581 1-238).
T7 sequence: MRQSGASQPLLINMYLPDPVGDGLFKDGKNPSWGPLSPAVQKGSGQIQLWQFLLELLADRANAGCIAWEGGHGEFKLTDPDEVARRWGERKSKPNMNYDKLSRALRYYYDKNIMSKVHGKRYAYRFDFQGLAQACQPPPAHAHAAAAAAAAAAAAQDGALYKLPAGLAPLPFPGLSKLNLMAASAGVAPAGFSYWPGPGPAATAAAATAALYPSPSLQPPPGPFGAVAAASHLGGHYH
The following applies: protein: recombinant; tags: N-terminal GST; dsDNA, one strand shown. Put shortly:
as §1

Assay [11] has as its target ETV5 (Homo sapiens, UniProt P41161 1-510). The following applies: protein: recombinant; tags: N-terminal GST; dsDNA, one strand shown. In short, it runs like this: as §1
The target of assay [12] is HSF1 (Homo sapiens, UniProt Q00613 1-529). The following applies: protein: recombinant; tags: N-terminal GST; chain copies: 3; dsDNA, one strand shown. In short, it runs like this: as §1
Sequence of HSF1 (Q00613 whole entry): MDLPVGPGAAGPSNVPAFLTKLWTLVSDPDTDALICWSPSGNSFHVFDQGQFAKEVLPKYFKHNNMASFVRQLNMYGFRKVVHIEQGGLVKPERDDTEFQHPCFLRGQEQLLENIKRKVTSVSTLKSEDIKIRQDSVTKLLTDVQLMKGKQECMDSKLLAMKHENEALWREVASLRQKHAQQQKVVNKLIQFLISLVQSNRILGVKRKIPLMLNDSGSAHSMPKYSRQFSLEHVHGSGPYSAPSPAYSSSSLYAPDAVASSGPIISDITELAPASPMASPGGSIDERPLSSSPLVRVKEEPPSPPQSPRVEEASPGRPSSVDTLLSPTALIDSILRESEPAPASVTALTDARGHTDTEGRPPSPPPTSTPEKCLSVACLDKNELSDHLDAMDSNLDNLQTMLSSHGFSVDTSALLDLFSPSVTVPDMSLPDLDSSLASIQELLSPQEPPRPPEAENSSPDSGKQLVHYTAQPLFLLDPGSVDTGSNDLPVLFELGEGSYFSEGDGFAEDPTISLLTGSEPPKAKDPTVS
The target of assay [13] is T8, SPIC (Homo sapiens, UniProt Q8N5J4 1-248).
T8 sequence: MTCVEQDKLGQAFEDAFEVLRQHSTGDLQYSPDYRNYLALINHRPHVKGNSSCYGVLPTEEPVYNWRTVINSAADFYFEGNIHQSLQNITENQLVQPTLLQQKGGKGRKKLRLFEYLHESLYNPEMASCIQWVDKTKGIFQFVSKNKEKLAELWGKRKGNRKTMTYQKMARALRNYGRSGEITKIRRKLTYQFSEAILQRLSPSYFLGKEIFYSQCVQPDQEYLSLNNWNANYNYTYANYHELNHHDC
The note with it: protein: recombinant; tags: N-terminal GST; dsDNA, one strand shown. Put shortly:
as §1

Assay [14] addresses ELF4 (Homo sapiens, UniProt Q99607 1-663). The note with it: protein: recombinant; tags: N-terminal GST; dsDNA, one strand shown. In short, it runs like this: as §1
For assay [15], the target named is T9, ELK4 (Homo sapiens, UniProt P28324-2 1-405).
T9 sequence: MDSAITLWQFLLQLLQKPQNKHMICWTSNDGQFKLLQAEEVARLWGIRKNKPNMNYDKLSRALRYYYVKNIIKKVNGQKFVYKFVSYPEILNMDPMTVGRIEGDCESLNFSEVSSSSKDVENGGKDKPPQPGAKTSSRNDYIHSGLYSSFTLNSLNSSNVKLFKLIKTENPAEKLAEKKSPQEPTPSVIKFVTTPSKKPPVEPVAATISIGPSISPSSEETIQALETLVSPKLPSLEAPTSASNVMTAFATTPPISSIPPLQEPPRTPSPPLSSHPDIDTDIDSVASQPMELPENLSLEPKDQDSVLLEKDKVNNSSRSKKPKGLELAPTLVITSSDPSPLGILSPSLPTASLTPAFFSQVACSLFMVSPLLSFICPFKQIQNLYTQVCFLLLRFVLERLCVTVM
The note with it: protein: recombinant; tags: N-terminal GST; dsDNA, one strand shown. In short, it runs like this:
as §1

Assay [16] addresses T10, ETV2 (Homo sapiens, UniProt O00321 1-342).
T10 sequence: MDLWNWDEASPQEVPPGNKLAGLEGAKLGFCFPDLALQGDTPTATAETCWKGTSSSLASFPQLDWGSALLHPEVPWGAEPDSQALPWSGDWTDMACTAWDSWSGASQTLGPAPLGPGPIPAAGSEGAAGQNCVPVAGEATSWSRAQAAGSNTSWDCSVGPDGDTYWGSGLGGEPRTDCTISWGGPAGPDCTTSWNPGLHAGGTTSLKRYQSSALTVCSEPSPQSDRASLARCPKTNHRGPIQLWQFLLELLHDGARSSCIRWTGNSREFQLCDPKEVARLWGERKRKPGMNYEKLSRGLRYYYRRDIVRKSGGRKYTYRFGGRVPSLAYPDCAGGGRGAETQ
The note with it: protein: recombinant; tags: N-terminal GST; dsDNA, one strand shown. In short, it runs like this: as §1

In assay [17] the target is T11, ELF3 (Homo sapiens, UniProt P78545 1-371).
T11 sequence: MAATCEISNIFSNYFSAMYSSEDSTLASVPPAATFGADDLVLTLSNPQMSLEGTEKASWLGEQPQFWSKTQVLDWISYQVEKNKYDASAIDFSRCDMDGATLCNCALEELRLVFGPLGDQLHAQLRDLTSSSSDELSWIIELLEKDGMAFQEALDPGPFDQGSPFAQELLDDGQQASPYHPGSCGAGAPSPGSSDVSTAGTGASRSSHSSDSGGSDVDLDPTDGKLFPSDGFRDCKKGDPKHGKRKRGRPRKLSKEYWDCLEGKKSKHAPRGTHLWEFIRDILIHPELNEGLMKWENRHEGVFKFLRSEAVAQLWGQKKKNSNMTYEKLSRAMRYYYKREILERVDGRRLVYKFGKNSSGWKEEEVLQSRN
The note with it: protein: recombinant; tags: N-terminal GST; dsDNA, one strand shown. Put shortly:
as §1

The target of assay [18] is CRX (Homo sapiens, UniProt O43186 1-299). The note with it: protein: recombinant; tags: N-terminal GST; dsDNA, one strand shown. In short, it runs like this: as §1
Sequence of CRX (O43186 whole entry): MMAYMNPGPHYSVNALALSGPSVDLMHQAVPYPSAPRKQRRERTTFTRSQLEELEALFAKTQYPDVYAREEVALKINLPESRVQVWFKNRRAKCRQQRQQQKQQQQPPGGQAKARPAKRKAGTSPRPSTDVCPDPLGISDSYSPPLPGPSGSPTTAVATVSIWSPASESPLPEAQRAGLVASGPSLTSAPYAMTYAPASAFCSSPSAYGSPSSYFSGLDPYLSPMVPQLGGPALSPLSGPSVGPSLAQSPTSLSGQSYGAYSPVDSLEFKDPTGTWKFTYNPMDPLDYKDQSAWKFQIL
Assay [19] has as its target ETV1 (Homo sapiens, UniProt P50549 1-477). The following applies: protein: recombinant; tags: N-terminal GST; dsDNA, one strand shown. Put shortly: as §1

Sequence of ETV5 (P41161 whole entry): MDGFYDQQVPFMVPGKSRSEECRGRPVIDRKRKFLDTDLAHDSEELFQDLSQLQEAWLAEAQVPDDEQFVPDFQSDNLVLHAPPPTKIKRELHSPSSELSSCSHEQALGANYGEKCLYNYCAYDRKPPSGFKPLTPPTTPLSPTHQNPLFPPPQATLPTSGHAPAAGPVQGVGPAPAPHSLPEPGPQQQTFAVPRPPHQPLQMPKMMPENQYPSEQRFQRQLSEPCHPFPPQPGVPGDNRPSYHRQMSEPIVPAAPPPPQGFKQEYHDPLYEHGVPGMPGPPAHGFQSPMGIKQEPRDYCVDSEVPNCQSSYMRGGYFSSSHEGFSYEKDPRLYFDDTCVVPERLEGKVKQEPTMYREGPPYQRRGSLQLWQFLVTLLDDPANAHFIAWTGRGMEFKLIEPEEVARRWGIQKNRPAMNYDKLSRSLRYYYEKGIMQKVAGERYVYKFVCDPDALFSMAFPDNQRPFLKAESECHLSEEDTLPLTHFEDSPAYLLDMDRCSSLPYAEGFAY
Sequence of ELF4 (Q99607 whole entry): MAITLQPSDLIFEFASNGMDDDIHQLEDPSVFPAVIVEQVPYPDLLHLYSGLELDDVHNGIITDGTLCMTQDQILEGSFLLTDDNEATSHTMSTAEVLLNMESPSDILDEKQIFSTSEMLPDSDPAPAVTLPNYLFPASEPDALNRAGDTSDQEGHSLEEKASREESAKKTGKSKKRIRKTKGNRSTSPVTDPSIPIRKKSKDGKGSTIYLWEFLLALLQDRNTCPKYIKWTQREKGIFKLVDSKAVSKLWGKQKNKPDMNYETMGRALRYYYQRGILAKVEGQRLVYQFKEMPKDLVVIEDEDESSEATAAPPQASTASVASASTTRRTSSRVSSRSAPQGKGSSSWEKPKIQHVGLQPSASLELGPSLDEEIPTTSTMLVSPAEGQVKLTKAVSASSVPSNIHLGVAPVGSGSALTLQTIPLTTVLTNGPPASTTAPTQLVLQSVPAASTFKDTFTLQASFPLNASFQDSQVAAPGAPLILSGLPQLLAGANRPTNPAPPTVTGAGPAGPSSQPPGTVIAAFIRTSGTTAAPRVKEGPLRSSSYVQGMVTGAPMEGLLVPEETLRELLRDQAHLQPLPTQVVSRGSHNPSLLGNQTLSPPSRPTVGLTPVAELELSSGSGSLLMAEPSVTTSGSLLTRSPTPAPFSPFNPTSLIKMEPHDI
Sequence of ELF1 (P32519 whole entry): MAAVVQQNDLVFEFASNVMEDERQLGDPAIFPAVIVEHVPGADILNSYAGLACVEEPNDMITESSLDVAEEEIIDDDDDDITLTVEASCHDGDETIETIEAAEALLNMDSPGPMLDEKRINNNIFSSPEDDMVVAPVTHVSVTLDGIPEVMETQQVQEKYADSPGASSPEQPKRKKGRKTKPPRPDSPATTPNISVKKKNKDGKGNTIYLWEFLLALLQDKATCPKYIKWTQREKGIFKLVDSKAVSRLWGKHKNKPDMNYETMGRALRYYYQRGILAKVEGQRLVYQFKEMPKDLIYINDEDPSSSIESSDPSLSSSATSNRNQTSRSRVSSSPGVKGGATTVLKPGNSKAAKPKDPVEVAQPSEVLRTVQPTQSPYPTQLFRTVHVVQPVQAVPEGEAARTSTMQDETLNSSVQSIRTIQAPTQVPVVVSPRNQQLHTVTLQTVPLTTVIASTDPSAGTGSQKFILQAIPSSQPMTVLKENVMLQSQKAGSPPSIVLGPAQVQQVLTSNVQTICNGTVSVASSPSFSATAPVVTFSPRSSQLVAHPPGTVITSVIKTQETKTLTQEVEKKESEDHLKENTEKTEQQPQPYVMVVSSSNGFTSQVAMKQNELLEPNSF
Sequence of ETV1 (P50549 whole entry): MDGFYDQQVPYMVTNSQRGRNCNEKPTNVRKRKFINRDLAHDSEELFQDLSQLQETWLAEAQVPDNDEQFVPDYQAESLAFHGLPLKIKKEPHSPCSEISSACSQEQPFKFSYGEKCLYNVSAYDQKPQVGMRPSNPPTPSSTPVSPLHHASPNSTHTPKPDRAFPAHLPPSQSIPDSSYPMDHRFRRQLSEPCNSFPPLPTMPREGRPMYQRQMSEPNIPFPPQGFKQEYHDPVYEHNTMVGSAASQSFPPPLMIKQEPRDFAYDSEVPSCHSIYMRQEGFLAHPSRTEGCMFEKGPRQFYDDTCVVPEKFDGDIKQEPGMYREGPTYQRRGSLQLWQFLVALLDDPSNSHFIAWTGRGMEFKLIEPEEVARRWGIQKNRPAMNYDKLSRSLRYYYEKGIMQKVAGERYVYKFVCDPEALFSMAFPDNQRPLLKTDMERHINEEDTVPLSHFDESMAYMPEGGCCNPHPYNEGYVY

Regarding CCTGGT, the binding signal is 1.28 fold enrichment (6-mer frequency, TF over GST control) in assay [1]; 1.34 fold enrichment (6-mer frequency, TF over GST control) in assay [2]; 1.4 fold enrichment (6-mer frequency, TF over GST control) in assay [3]; 1.29 fold enrichment (6-mer frequency, TF over GST control) in assay [4]; 1.44 fold enrichment (6-mer frequency, TF over GST control) in [5]; 1.47 fold enrichment (6-mer frequency, TF over GST control) in assay [6]. Further, the binding signal was 1.4 fold enrichment (6-mer frequency, TF over GST control) in assay [7]; 1.52 fold enrichment (6-mer frequency, TF over GST control) in assay [8]; 1.33 fold enrichment (6-mer frequency, TF over GST control) in [9]; 1.25 fold enrichment (6-mer frequency, TF over GST control) in assay [10]; 1.42 fold enrichment (6-mer frequency, TF over GST control) in assay [11]; 1.08 fold enrichment (6-mer frequency, TF over GST control) in assay [12]. The binding signal was 1.34 fold enrichment (6-mer frequency, TF over GST control) in [13]; 1.35 fold enrichment (6-mer frequency, TF over GST control) in assay [14]; 1.2 fold enrichment (6-mer frequency, TF over GST control) in [15]; 1.56 fold enrichment (6-mer frequency, TF over GST control) in assay [16]; 1.13 fold enrichment (6-mer frequency, TF over GST control) in assay [17]; 1.1 fold enrichment (6-mer frequency, TF over GST control) in assay [18]. Moreover, the binding signal in assay [19] is 1.54 fold enrichment (6-mer frequency, TF over GST control).

The values are drawn from PMC7862700, “An all-to-all approach to the identification of sequence-specific readers for epigenetic DNA modifications on cytosine”.
